# The campaign covered roughly 300,000 compounds. About 37,000 (12%) were called active. Shown is part of a subset that was picked to be rich in actives. Unmarked numbers belong to inactive results. Cut-off read from the data, not from the text of the source: active = max response mostly above about 13% (no sharp cut-off); inactive = mostly below about 14%.
# Assay: Cycloheximide Counterscreen for Small Molecule Inhibitors of Shiga Toxin; note: read at 38.3 µM for the half of the compounds with a filed dose; 0% is about no effect
# Settings: cell reporter, cycloheximide protein synthesis inhibition counterscreen; stronger effect = higher value
row,SMILES,max response
1,Cc1ccc(-n2c(C)cc(/C=C(\C#N)C(=O)NCC3CCCO3)c2C)cc1 (stereo unspecified),50.5% (active)
2,O=C(NC1CCC(O)CC1)c1ccccc1OCc1ccc(F)cc1 (stereo unspecified),-3.74%
3,O=C(OCC1O[C@@H](OC(=O)c2cc(O)c(O)c(O)c2)[C@@H](OC(=O)c2cc(O)c(O)c(O)c2)[C@@H](OC(=O)c2cc(O)c(O)c(O)c2)[C@@H]1OC(=O)c1cc(O)c(O)c(O)c1)c1cc(O)c(O)c(O)c1 (stereo partly specified),-3.49%
4,COc1ccc(CCNC(=O)c2ccc(CS(=O)(=O)c3ccc(Br)cc3)o2)cc1OC,10.1%
5,Cc1ccc(S(=O)(=O)NCC(=O)N(CC(=O)NC(C)(C)C)Cc2cccs2)cc1,0.104%
6,Cc1ccc(S(=O)(=O)Cc2cc(-c3ccc(Cl)cc3)no2)cc1,0.779%
7,CC(C)(C)C1C/C(=C/c2ccco2)C(=O)/C(=C/c2ccco2)C1 (stereo unspecified),46.9% (active)
8,C=CCn1c(=S)sc2c(=O)[nH]c(C)nc21,6.52%
9,COc1ccc(NS(=O)(=O)c2cc(C(=O)Nc3ccccc3C(=O)O)ccc2C)cc1,1.17%
10,CCc1ccccc1NC(=O)NCCN1CCCCC1,-2.65%
11,CC1CCN(C(=O)Cn2cc(C(=O)c3ccco3)c3ccccc32)CC1,23% (active)
12,O=C(Nc1nnc(SCc2ccccc2)s1)c1ccco1,23.3% (active)
13,O=C(NCN1CCN(CCO)CC1)c1cnccn1,-4.08%
14,CCc1ccc(NC(=O)Cn2nnc(C(=O)NCc3ccc(OC)cc3)c2N)cc1,-3.14%
15,O=C(NCc1ccccn1)c1cnc2sccn2c1=O,-2.63%
16,O=C(O)C1CCCN1C1=NS(=O)(=O)c2ccccc21 (stereo unspecified),-4.57%
17,Cc1ccc(C)c(OCCC(=O)OCC(=O)N2CCN(c3ccccc3)CC2)c1,-1.98%
18,CCOC(=O)c1cccc(NC(=O)C2CCN(c3ncnc4c3nc3n4CCCCC3)CC2)c1,-6.95%
19,Cc1ccc(S(=O)(=O)N2CCN(C(=O)c3cccs3)CC2)cc1,-2.84%
20,COc1ccc(/C=C(\NC(=O)c2ccccc2)C(=O)NCCN2CCOCC2)cc1OC,-1.94%
21,NS(=O)(=O)c1ccc(CCNS(=O)(=O)c2cccc3cccnc23)cc1,-5.53%
22,Cc1cc(C(=O)N/N=C/c2cc([N+](=O)[O-])cc(C)c2O)n[nH]1,4.92%
23,COC(=O)c1ccc2c(=O)n(CCN3CCOCC3)c(SCC(=O)Nc3cccc(OC)c3)nc2c1,-1.03%
24,COc1cccc(/C=C2\C=C(c3ccc(C)cc3)OC2=O)c1OC(C)=O,1.6%
25,CCOC(=O)c1ccc(NC(=O)c2nc[nH]c2C(=O)N[C@@H](CCCCNC(=O)OC(C)(C)C)C(=O)OC(C)(C)C)cc1,-6.86%
26,COc1ccc(CNC(=O)COc2cccnc2[N+](=O)[O-])cc1,-2.66%

row,SMILES,max response
1,CC(=O)Nc1ccc(SCC(=O)Nc2ccccc2Oc2ccccc2)cc1,0.468%
2,O=C(O)CC(Cc1ccccc1)C(=O)Nc1ccc([N+](=O)[O-])cc1 (stereo unspecified),11.6%
3,COc1ccc(NC2CCCN(C(=O)c3ccncc3)C2)cc1 (stereo unspecified),-1.48%
4,COc1ccc(C(=O)NC(=S)NNC(=O)CCc2ccccc2)cc1,10.3%
5,CN(C)C(CNC(=O)c1cccc(C#N)c1)c1ccco1 (stereo unspecified),8.17%
6,CCCC(=O)Nc1cccc(-c2cn3ccsc3n2)c1,27.2% (active)
7,O=C(CSc1nnnn1-c1ccc(O)cc1)N1N=C(c2ccc3ccccc3c2)CC1c1ccccc1 (stereo unspecified),6%
8,O=C(/C=C\NCC(=O)c1ccccc1)c1ccccc1,35.9% (active)
9,CN(Cc1ccccc1)CC(O)COc1ccc(CNCc2cc3ccccc3s2)cc1 (stereo unspecified),-1.23%
10,Cc1ccc(C(=O)NNC(=O)c2cccs2)cc1,33.4% (active)
11,Cc1ccc(NC(=O)OCCNC(=O)c2ccncc2)cc1,19.8% (active)
12,Cn1c(=O)c(=O)n(C)c2cc(S(=O)(=O)CCC(=O)N3CCCCC3)ccc21,-2.58%
13,COc1ccc(NS(=O)(=O)c2ccc(Oc3c(C#N)cccc3C#N)cc2)cc1,5.34%
14,COC(=O)c1c(-c2ccc(C)cc2)csc1N,9.52%
15,CN1CCN(C(=O)c2ccccc2NC(=O)COc2ccccc2Cl)CC1,16.7%
16,COc1cc2nc(Cl)nc(NCCO)c2cc1OC,-1.72%
17,O=C(c1cc2ccccc2o1)N1CCN(c2cccc(C(F)(F)F)c2)CC1,-3.72%
18,CN(C)S(=O)(=O)c1ccc2oc(SCC(=O)Nc3ccccc3F)nc2c1,40% (active)
19,O=C(C[n+]1cc(-c2ccc(Cl)c(Cl)c2)n2c1CCC2)c1cccs1,-1.98%
20,CN1C(=O)/C(=C/c2ccc(C(=O)NC3CCCC3)cc2)Oc2ccccc21,7.07%
21,COc1ccc(NC(=O)c2ccc(C#CC(C)(C)O)cc2)cc1,29.4% (active)
22,O=C1/C(=C/c2coc3ccc(O)cc3c2=O)SC(=S)N1c1ccccc1,-2.68%
23,O=C(COC(=O)c1ccc(Cl)nc1)NCc1ccc2c(c1)OCO2,-4.58%
24,CCCc1nc2scc(-c3ccc(C)cc3)c2c(=O)n1N,25.8%
25,O=C(NC(=S)Nc1ccc(Cl)cc1Cl)C1CC1,39.5% (active)
26,COc1ccc(C2=NN(c3ccccc3)C(c3cccs3)C2)cc1 (stereo unspecified),0.803%

row,SMILES,max response
1,COc1ccc(/C=C(/CC(=O)Nc2ccc(C)cc2)c2nc3ccccc3s2)cc1,21.2% (active)
2,COc1cccc(NC(=O)c2ccc(Cn3cc([N+](=O)[O-])cn3)o2)c1,1.95%
3,CCc1ccccc1NC(=O)CN(C)S(=O)(=O)c1ccc2c(c1)c(=O)n(C)c(=O)n2C,-5.59%
4,Cc1ccnc(NC(=O)CCC(=O)N(CC(=O)NCCc2ccccc2)Cc2cccs2)c1,-8.74%
5,Cc1nc2nc(SCC(=O)c3ccccc3)[nH]c2cc1Br,1.25%
6,CC(=NCC1CCCO1)c1c(O)n(-c2ccccc2)c(=O)[nH]c1=O (stereo unspecified),4.02%
7,Cc1cnc(C(=O)N2CCCC(C(=O)c3ccc(C(F)(F)F)cc3)C2)cn1 (stereo unspecified),-6.02%
8,CCOc1ccc(S(=O)(=O)N2CCCC(C(=O)N3CCC(C(N)=O)CC3)C2)cc1Cl (stereo unspecified),23.5% (active)
9,Cc1ccc2c(c1)C(c1ccccc1)N(C(=O)c1ccc(S(=O)(=O)N3CCOCC3)cc1)CC(=O)N2 (stereo unspecified),-1.59%
10,O=C(Oc1cccc(N2C(=O)C3C4c5ccccc5C(c5ccccc54)C3C2=O)c1)c1ccco1 (stereo unspecified),-4.24%
11,O=c1[nH]c(CN2CCOCC2)nc2scc(-c3ccccc3)c12,9.91%
12,CCn1c(/C=C/c2ccc([N+](=O)[O-])o2)nc2ccccc2c1=O,-4.66%
13,Cn1ncc(Br)c1C(=O)NCc1cccs1,2.99%
14,Cc1nn(-c2ccccc2)c(Cl)c1/C=N/NC(=O)c1nn(C)cc1[N+](=O)[O-],30.2% (active)
15,Cc1csc(NC(=O)CSc2ccc(-c3ccc(F)cc3)nn2)n1,-6.44%
16,CCC(C)C(NC(=O)C1CCC(=O)N1C(=O)OCc1ccccc1)C(=O)NC(C(=O)N1CCCC1C(N)=O)C(C)CC (stereo unspecified),-2.75%
17,Cc1ccc(NC(=O)CN2CCC3(O)CCCCC3C2c2ccc3c(c2)OCO3)c(C)c1 (stereo unspecified),-2.23%
18,Cc1ccc2c(c1)N(CC(=O)NCCc1ccc(Cl)cc1)C(=O)c1cccnc1O2,-1.47%
19,Cc1ccc(-c2noc(CCC(N)=O)n2)cc1,15.6% (active)
20,Cc1ccc(Nc2nc(N)nc(CN3CCN(Cc4ccccc4)CC3)n2)cc1Cl,-3.89%
21,Cn1cc([N+](=O)[O-])c(C(=O)Nc2ccc3c(c2)OCCO3)n1,26.5% (active)
22,Cc1cccc(C(=O)Nc2ccccc2C(=O)NCc2cccnc2)c1,-1.87%
23,CCOC(=O)COn1c(=O)c(-c2ccc(OCC)cc2)[n+]([O-])c2ccccc21,21.8% (active)
24,CCOC(=O)c1c(CC(C)C)csc1/N=C/C1=C(O)CCCC1=O,-1.4%
25,CN1CCN(c2ccc(NC(=O)c3ccccc3)cc2)CC1,30.4% (active)
26,NC(=O)Nc1ccccc1C(=O)NCCc1ccccc1,63.4% (active)

row,SMILES,max response
1,O=C(Nc1cccc(F)c1)[C@@H]1CCCN1,-0.0627%
2,Cc1ccc(-c2noc(C3CCCN(C(=O)c4cccc(Cl)c4)C3)n2)o1 (stereo unspecified),47.3% (active)
3,O=S(=O)(c1ccc(Br)cc1)n1ccc2ccccc21,-2.94%
4,COc1ccc(C(=O)COC(=O)CNC(=O)c2cccs2)cc1Br,-4.46%
5,CCN(CC)C(=O)Oc1ccc(Br)cc1C(=O)Nc1ccc(F)c(Cl)c1,11%
6,O=C(N/C(=C\c1ccc(F)cc1)C(=O)N1CCCCCC1)c1ccccc1,-2.25%
7,CCOC(=O)c1c(-c2ccccc2)oc2cc(Br)c(O)cc12,-1.41%
8,Cc1ccc(C(=O)Nc2ccccc2C(=O)NC2CCCCC2)cc1S(=O)(=O)N1CCOCC1,12%
9,CCc1cccc(CC)c1NC(=S)NCc1ccc2[nH]c(C)cc2c1,-2.68%
10,Cc1c(C)c(C)c(S(=O)(=O)N2CCC3(CC2)OCCO3)c(C)c1C,-1.61%
11,Cc1cc2oc(=O)cc(-c3ccccc3)c2c(C)c1/C=C/c1ccc(F)cc1,11.8%
12,Cc1ccccc1OCC(=O)Nc1ccc(S(=O)(=O)N2CCOCC2)cc1,4.38%
13,COc1ccc(-c2cc3ccc(OCc4nn[nH]n4)cc3oc2=O)cc1,2.53%
14,C(=N/Nc1cc(N2CCOCC2)nc(N2CCOCC2)n1)/c1ccccc1,-4.51%
15,C#CCN1C(=O)C(O)(CC(=O)c2cc(OC)ccc2OC)c2ccccc21 (stereo unspecified),-0.954%
16,CC(NCCc1ccc(S(N)(=O)=O)cc1)C(=O)NCc1ccccc1 (stereo unspecified),2.64%
17,Cc1cc(NC(=O)Nc2ccccc2)n(-c2ccccc2)n1,18.1% (active)
18,O=C(CCc1ccccc1)Nc1ccnn1C1CCN(Cc2ccc(OCCO)cc2)CC1,-1.22%
19,Cc1ccccc1CN1C(=O)c2ccccc2Sc2ccc(C(=O)NCCCN3CCOCC3)cc21,-3.67%
20,Cc1ccc(-c2noc(CCC(=O)Nc3ccccc3N3CCN(C)CC3)n2)cc1,3.85%
21,Cc1ccc(C(=O)NCC(=O)NCc2cc(=O)n(C)c(=O)n2C)cc1,-0.788%
22,O=C(Cc1ccccn1)c1ccc(O)cc1O,-6.13%
23,CC(C)(C)C1CCC(C(=O)Nc2cccnc2)CC1 (stereo unspecified),-2.39%

# From PubChem BioAssay AID2314 (National Center for Advancing Translational Sciences (NCATS), 2010)
